One may read the inhibition as the relative decrease from the control value, in per cent.

Here are results for 95 compounds from PubChem BioAssay AID1863 (Southern Research Specialized Biocontainment Screening …, 2009).

The structures appear in SMILES notation. Hit rate of the full screen: of about 300,000 compounds, about 480 (0.16%) were called active. Not all results are given here. Measured potencies and affinities stand elsewhere. Unmarked numbers belong to inactive results.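 The calls were made as follows: active = inhibition over 29.93%, a cutoff 3 SD above the screen mean, later confirmed by dose response; inconclusive = inhibition over 29.93% but no dose response follow-up; inactive = inhibition at most 29.93% or unconfirmed.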

A short description of the assay: inhibitors of PhoP regulon expression, primary screen, Salmonella Typhimurium, GFP reporter (AID 1863).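 Also: 0% = low Mg2+ inducing control and 100% = high Mg2+ repressing control.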 To be noted: S. Typhimurium PhoP-regulated promoter GFP reporter, 4 h; at 50 µM; hits give high values.
`CCOc1ccccc1N1CCN(CC(=O)Nc2ncc(C)s2)CC1`: the inhibition is -2.9%.
Turning to `Oc1c(Br)cc(Br)cc1C=NCc1ccc(F)cc1`, the inhibition is 10.4%.
As for `O=C(Cc1ccccc1)N/N=C/c1cc(Br)cc(Br)c1O`, the inhibition is -8.98%.
For the compound `Oc1cccc(C=NCc2ccccc2)c1`, the inhibition is 4.18%.
Turning to `Oc1cccc(/C=N/N=C/c2cccc(O)c2O)c1O`, the inhibition was 16.2%.
The value for `CCOc1ccccc1N(CC(=O)N/N=C(\C)c1cccc(Br)c1)S(C)(=O)=O` was -0.46%.
With `CC(C)C[C@H](NC(=O)c1[nH]cnc1C(=O)N[C@H](C)c1ccccc1)C(=O)OC(C)(C)C`, the inhibition is -2.19%.
As to `CCCCCCCCOC(=O)C[N+](C)(C)C/C=C(/C)Cl`, the inhibition was 2.02%.
The value for `CCCCCCCCCCCCOC(=O)C[N+](C)(C)C` was 0.96%; that for `Cc1cc(C(=O)NCCN2CCOCC2)ccc1[N+](=O)[O-]` was -2.2%; that for `Nc1nc(-c2ccccn2)nc(N)c1Cc1ccc(Cl)cc1Cl` was 3.01%.
Consider `Cc1nc(N)c(Cc2ccccc2F)c(N)n1`, for which the inhibition is 2.15%.
Take `COc1ccc(C(=O)NCC(=O)N2CCN(c3ccccc3)CC2)cc1`: the inhibition is -3.55%.
In the case of `COCc1c(C(=O)N/N=C/c2ccc(C)o2)nnn1-c1nonc1N`, the inhibition is 4.95%.
`COc1cccc(CC(=O)Nc2nc(-c3cccnc3)cs2)c1`: the inhibition was -6.4%.
As to `Cc1ccc(N2C(=O)CC(NNc3nc4ccccc4s3)C2=O)cc1` (stereo not given), the inhibition is 7.17%.
In the case of `Cc1cc(=O)[nH]c(-n2nc(C)cc2C)n1`, the inhibition was -11.6%.
`Cc1ccc(Nc2cc(C)nn2-c2nc(C)cc(C)n2)cc1`: the inhibition is 14.5%.
The figure for `Cc1ccc(S(=O)(=O)N2CCN(Cc3ccccc3)CC2)cc1` is -4.43%; for `Cc1cc(C)c2ccc(C(=O)O)nc2c1O` it is -7.66%; for `Cc1cc(C)c2ccc(NN)nc2c1O` it is 0%.
Regarding `CCn1c(C)nnc1SCC(=O)Nc1ccc(N2CCOCC2)cc1`, the inhibition is 10%.
The figure for `O=C(COc1ccccc1[N+](=O)[O-])N1CCC(Cc2ccccc2)CC1` is 4.09%; for `Cc1nnc(N/N=C/C(C)c2ccccc2)[nH]c1=O` (stereo not given) it is -2.09%.
The figure for `Cc1nnc(N/N=C/c2c[nH]c3ccccc23)[nH]c1=O` is 7.38%; for `S=C(Nc1ccccc1Cl)N(Cc1ccccc1)Cc1cccnc1` it is 4.33%; for `O=C(CSc1ccc(-c2ccccn2)nn1)N1CCc2ccccc21` it is -3.41%.
Regarding `O=C(C[n+]1cc(-c2ccccc2)n2c1CCC2)Nc1nc(-c2ccc(F)cc2)cs1`, the inhibition is 11.3%.
For `Cc1ccc(-c2csc(NC(=O)C[n+]3cc(-c4ccccc4)n4c3CCC4)n2)cc1`, the inhibition is -8.54%.
As to `O=C(C[n+]1cc(-c2ccc(F)cc2)n2c1CCC2)Nc1nc(-c2ccc(F)cc2)cs1`, the inhibition is 20.4%.
For the compound `Cc1ccc(NC(=O)C[n+]2cc(-c3ccccc3)n3c2CCC3)cc1`, the inhibition was -4.1%.
Regarding `Cc1ccc(-c2c[n+](CC(=O)Nc3nc(-c4ccccc4)cs3)c3n2CCC3)cc1`, the inhibition was -7.93%.
`Cc1ccc(NC(=O)C[n+]2cc(-c3ccc(C)cc3)n3c2CCC3)cc1`: the inhibition is -9.5%.
On to `O=C(c1cc2ccc([N+](=O)[O-])cc2oc1=O)N1CCOCC1`, for which the inhibition is -3.48%.
As for `O=C(COc1ccc(S(=O)(=O)N2CCCCC2)cc1)Nc1ccccc1F`, the inhibition is -6.38%.
Take `O=C(c1ccc(N2CCN(C3CC(=O)N(Cc4cccs4)C3=O)CC2)cc1)c1cccnc1` (stereo not given): the inhibition is 4.02%.
Consider `O=C(O)c1ccn2c(C(=O)c3ccccc3)c(-c3ccccc3)cc2c1`, for which the inhibition was -13.9%.
For the compound `Cc1cc(C)c(NC(=O)c2cc(S(=O)(=O)N3CCOCC3)ccc2F)c(C)c1`, the inhibition was -1.33%.
Turning to `C[C@H]1COc2c(C3(N)CC3)c(F)cc3c(=O)c(C(=O)O)cn1c23`, the inhibition is -7.84%.
In the case of `C[C@H]1COc2c(N3CCN(C)CC3)c(F)cc3c(=O)c(C(=O)O)cn1c23`, the inhibition is -9.45%.
In the case of `CCOc1ccc(C(=O)Nc2ccc(N3CCN(C)CC3)cc2)cc1`, the inhibition was -7.33%.
For the compound `CCn1cc(C(=O)NCC2CCCO2)c(=O)c2cc(F)c(N3CCN(C)CC3)cc21` (stereo not given), the inhibition was 0.68%.
The figure for `CN1CCN(c2c(F)cc3c(=O)c(C(=O)O)cn(CCF)c3c2F)CC1` is -2.24%.
As for `CCOc1ccc(C(=O)Nc2ccc(S(=O)(=O)N3CCN(C)CC3)cc2)cc1`, the inhibition was 8.02%.
The figure for `Cc1cc(C)n(CC(=O)N2c3ccccc3Sc3ccc(C(F)(F)F)cc32)n1` is -5.1%; for `Cc1cc[n+](-c2[nH]c(=O)sc2/C=N/N=C(\[O-])CCn2c3ccccc3c3ccccc32)cc1` it is 1.47%; for `Cn1c(=O)oc2cc(S(=O)(=O)NCCC(=O)N3CCc4ccccc4C3)ccc21` it is -8.83%.
Consider `COc1ccc(C(CNS(=O)(=O)c2ccc(F)cc2)N2CCN(C)CC2)cc1` (stereo not given), for which the inhibition is 3.53%.
Regarding `NC(=O)COC(=O)C12CC3CC(CC(O)(C3)C1)C2`, the inhibition was 17.4%.
The value for `CCOc1ccc(C(C)=O)cc1CSc1nc(C)cc(C)n1` was 4.1%; that for `CC(=O)c1cccc(NC(=O)NC2CCCCC2)c1` was -2.42%.
The figure for `COCCn1c(-c2ccc(Cl)cc2)cnc1SCC(=O)NCCc1ccc(OC)c(OC)c1` is 12.7%.
The value for `C=COCCn1c(-c2nonc2N)nc2ccccc21` was 18.4%; that for `CCOC(=O)C[N+](C)(C)CCOC1CC2CCC1(C)C2(C)C` (stereo not given) was 6.45%.
As to `CCCCOC(=O)C[N+](C)(C)CCOC1CC2CCC1(C)C2(C)C` (stereo not given), the inhibition is -9.77%.
The value for `CCCOC(=O)C[N+](C)(C)CCOC1CC2CCC1(C)C2(C)C` (stereo not given) was -23.2%; that for `CC(C)CCOC(=O)C[N+](C)(C)CCOC1CC2CCC1(C)C2(C)C` (stereo not given) was -2.94%.
Turning to `CC(C)CCNC(=O)C1(c2cccs2)CCOCC1`, the inhibition is -3.36%.
The value for `O=C(NCc1ccccn1)Nc1cccc(Cl)c1Cl` was 7.04%; that for `O=C1C=C(O)c2cccc(O)c2C1=O` was 4.81%.
Turning to `O=C1C=C(O)c2c(O)cccc2C1=O`, the inhibition was 5.73%.
Regarding `CC(=O)c1cccc(NC(=O)CCc2nnc3ccc(N4CCOCC4)nn23)c1`, the inhibition is 9.13%.
For the compound `Cc1ccc(-c2csc3nc4c5ccccc5c(NCCCN5CCOCC5)nn4c(=O)c23)cc1`, the inhibition is 2.89%.
Regarding `O=c1c2ccccc2nc2c3ccccc3c(NCCN3CCOCC3)nn12`, the inhibition was -8.49%.
Regarding `COc1cccc(/C=N/NC(=O)c2ccc(CN3c4cccc5cccc(c45)S3(=O)=O)cc2)c1`, the inhibition is -6.43%.
As for `OC(CNCCc1ccc(Cl)cc1)COc1ccc2ccccc2c1` (stereo not given), the inhibition is 7.14%.
On to `Cc1cc(OCC(O)CNC(C)(C)C)ccc1Cl` (stereo not given), for which the inhibition is -6.41%.
Regarding `Cc1nc(N)nc(N/N=C/c2ccccc2)n1`, the inhibition was -5.41%.
The value for `COCC(C)NS(=O)(=O)c1ccccc1` (stereo not given) was -1.07%; that for `CC(=O)c1cccc(NC(=O)c2sc3nc4n(c(=O)c3c2C)CCCCC4)c1` was 11.4%; that for `O=C(CN1CCCc2ccccc21)N/N=C/c1c(O)ccc2ccccc12` was 41.7%.
With `O=C(CN1CCOCC1)N/N=C/c1c(O)ccc2ccccc12`, the inhibition is 3.4%.
`Oc1ccc2ccccc2c1/C=N/Nc1ccccc1`: the inhibition is -2.22%.
Regarding `NC(=S)N/N=C/c1c(O)ccc2ccccc12`, the inhibition was -8.26%.
With `CCc1nccn1CCC(=O)N1CCCC(N2CCN(c3cccc(Cl)c3)CC2)C1` (stereo not given), the inhibition was -2.69%.
The value for `CN1CCCN(C(=O)c2cccc3ccccc23)CC1` was -0.73%; that for `O=C1CC(C(=O)N2CCN(c3ccc(F)cc3)CC2)CN1CCc1ccccc1` (stereo not given) was 5.66%; that for `CCCN(CC(=O)Nc1ccccc1C)C(=O)COc1ccc2c(c1)CCC2` was -2.3%.
`CN1CCCN(C(=O)c2c(F)cccc2Cl)CC1`: the inhibition is -6.36%.
Regarding `CCCS(=O)(=O)N1CCN(C(=O)COc2ccccc2)CC1`, the inhibition was 1.1%.
The figure for `O=C(C[n+]1cc(-c2ccccc2)n2c1CCC2)N1c2ccccc2Sc2ccccc21` is 9.1%.
Turning to `O=C(C[n+]1cc(-c2ccc(Cl)cc2)n2c1CCC2)N1c2ccccc2Sc2ccccc21`, the inhibition was 17.8%.
As to `O=C(C[n+]1cc(-c2ccc(F)cc2)n2c1CCC2)Nc1nc(-c2ccccc2)cs1`, the inhibition was 14.9%.
The value for `O=C(C[n+]1cc(-c2ccccc2)n2c1CCC2)Nc1nc(-c2ccccc2)cs1` was 2.36%; that for `Cn1c(NC(=O)C[n+]2cc(-c3ccc(Cl)cc3)n3c2CCC3)cc(=O)n(C)c1=O` was 4.64%.
Consider `Cn1c(NC(=O)C[n+]2cc(-c3ccc(F)cc3)n3c2CCC3)cc(=O)n(C)c1=O`, for which the inhibition is 4.11%.
The value for `CC1CCc2c(nc3ncnn3c2N2CC(C)OC(C)C2)C1` (stereo not given) was -10.6%; that for `Cc1ccc(S(=O)(=O)CCC(=O)Oc2ccc(-c3nnco3)cc2)cc1` was -2.63%; that for `COc1cccc(CN2CCN(Cc3cc(OC)c(OC)cc3OC)CC2)c1` was -6.37%.
Regarding `COc1ccc2cc(C(=O)N/N=C/c3sc4ccccc4c3O)ccc2c1`, the inhibition was 9.41%.
Consider `O=C(N/N=C/c1ccccc1O)c1cccc2ccccc12`, for which the inhibition was 7.21%.
As for `O=C(N/N=C/c1ccccc1F)c1cccc2ccccc12`, the inhibition was -1.58%.
Regarding `COc1ccc(C(=O)N/N=C/c2c[nH]c3ccccc23)cc1`, the inhibition was 4.37%.
The figure for `CCC(=O)N1CCc2cc(Br)cc(S(=O)(=O)CCC(=O)NCCOC)c21` is 1.63%; for `COC(=O)[C@@H](NC(=O)Nc1ccc(OC(F)(F)F)cc1)C(C)C` it is -9.58%.
